Screening data (PubChem)
Sampled rows, rich in hits. Any-hit rate of the full collection: about 2.4%.
TNF necrop inh: inhibitors of TNF-alpha induced necroptosis in Jurkat FADD-/- cells; activation (protection from cell death), % at 10 µM; hit rate 0.068% among 220,000; AID 463075; Jurkat FADD-/- TNF necroptosis rescue, ATP luminescence, 24 h; 0 = TNF only, 100 = no-TNF cells;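 active means activation, meaning protection from cell death, of at least 50% relative to plate controls; inactive means activation below 50%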;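 further: necroptosis triggered by 40 ng/mL TNF-alpha added together with compound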
Bim-Mcl-1: disrupts Bim peptide binding to human Mcl-1. hit rate 0.1% among 190,000. inhibition, % at 10 µM. Q07820. Bead-based flow cytometry, Bim peptide-Mcl-1 binding; in the data active means inhibition above about 40%;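 further: 0% = no compound tracer wells and 100% = peptide blocker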
Target sequence (Q07820 whole entry, looked up): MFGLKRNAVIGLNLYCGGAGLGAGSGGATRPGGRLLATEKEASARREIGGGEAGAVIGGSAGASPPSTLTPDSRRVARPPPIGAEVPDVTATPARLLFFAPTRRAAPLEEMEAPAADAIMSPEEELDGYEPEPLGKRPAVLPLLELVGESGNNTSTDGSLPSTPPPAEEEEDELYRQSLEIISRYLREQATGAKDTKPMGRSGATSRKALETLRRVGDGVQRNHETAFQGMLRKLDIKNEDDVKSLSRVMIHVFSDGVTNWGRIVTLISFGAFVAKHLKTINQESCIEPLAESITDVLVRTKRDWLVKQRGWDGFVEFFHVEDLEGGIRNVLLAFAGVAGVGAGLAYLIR
zVAD death inh: L929 zVAD cell death inhibition; viability rescue, % at 10 µM; L929 zVAD necroptosis rescue, ATP luminescence, 24 h; with zVAD 60 µM; AID 1377; hit rate 0.38% among 220,000;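 active means activation, scaled between plate controls, above about 75%, limit read from the data; inactive means activation under that limit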;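 further: 0% = zVAD with DMSO and 100% = DMSO alone without zVAD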
Mcl1 Bid PPI: disrupts binding of human Mcl-1 to Bid peptide | Q07820 | TR-FRET Mcl-1/Bid-Dy647 peptide binding, 1536-well | inhibition, % at 21.7 µM | hit rate 0.97% among 220,000;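 active means compounds that cut the binding signal by more than half at the single screening dose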;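 further: His-tagged Mcl-1 with europium anti-His antibody binding Bid BH3 peptide; 0% = Mcl-1 plus peptide wells and 100% = peptide-only wells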
MCL1 BIM primary: MCL1-BIM-BH3 interaction inhibition (human). GST-MCL1 / FITC-Bim-BH3 fluorescence polarization. AID 2057. inhibition, % at 10.9 µM. Q07820. hit rate 0.68% among 320,000;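 active means inhibition above the mean inhibition of all tested compounds plus 3 SD, set per campaign, cut at about 40% in these data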;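 further: 0% = DMSO wells and 100% = unlabeled Bim-BH3 peptide control; higher means more loss of mP so more displacement of Bim peptide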
Mcl1 Noxa PPI: disrupts binding of human Mcl-1 to Noxa peptide; inhibition, % at 21.7 µM; hit rate 1.5% among 220,000; Q07820; TR-FRET Mcl-1/Noxa peptide binding, 2 h;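 active means compounds that cut the protein-peptide binding signal by more than 50% relative to plate controls in a single-dose test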;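 further: His-tagged Mcl-1 with rhodamine Noxa BH3 peptide and terbium anti-His antibody; 0% = Mcl-1 plus Noxa peptide wells and 100% = peptide-only wells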
BCLXL inh confirm: counter-screen for MCL1 inhibitors: confirmation of human Bcl-xL inhibitors; shares compounds with MCL1 BIM primary; GST-Bcl-xL / FITC-Bim BH3 peptide FP binding; inhibition, % at 10.9 µM; hit rate 54% among 1,700; AID 2166;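 active means inhibition above a cutoff equal to the mean inhibition of all tested compounds plus 3 SD, cut at about 30% in these data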;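 further: 0% = DMSO wells and 100% = unlabeled Bim BH3 control peptide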
Target sequence (Q07817 whole entry, looked up): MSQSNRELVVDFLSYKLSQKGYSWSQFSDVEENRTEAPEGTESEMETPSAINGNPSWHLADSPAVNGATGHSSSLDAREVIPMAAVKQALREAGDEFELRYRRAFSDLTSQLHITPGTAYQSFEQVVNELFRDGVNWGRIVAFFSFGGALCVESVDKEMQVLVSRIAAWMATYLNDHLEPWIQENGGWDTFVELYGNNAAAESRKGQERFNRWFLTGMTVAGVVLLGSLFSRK
MCL1 BIM confirm: MCL1-BIM-BH3 interaction inhibition, confirmation | shares compounds with MCL1 BIM primary | GST-MCL1 / FITC-Bim-BH3 fluorescence polarization | inhibition, % at 10.9 µM | hit rate 61% among 1,700;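 active means inhibition above the average of all tested compounds plus 3 SD, cut at about 40% in these data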;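 further: 0% = DMSO wells and 100% = unlabeled Bim-BH3 control peptide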
Starred values were filed as active, the others as inactive; . = no result shown; + = active, no number.

SMILES | TNF necrop inh | Bim-Mcl-1 | zVAD death inh | Mcl1 Bid PPI | MCL1 BIM primary | Mcl1 Noxa PPI | BCLXL inh confirm | MCL1 BIM confirm
O=[N+]([O-])c1c(NCCCO)cc(SCc2ccco2)c2nonc12 | -1 | -6 | 0 | -82 | 59* | 11 | 14 | 12
Cc1ccc(/C=C/C(=O)Nc2nnc(C)s2)o1 | 0 | -10 | 1 | -35 | 6 | 13 | . | .
Cc1cccc(N2C(=O)c3cccc4c(N(C)CCO)ccc(c34)C2=O)c1 | -1 | -1 | 0 | -6 | + | -86 | 169* | +
COC(=O)c1cc2c(C)cc3ccc(C)cn3c-2c1C(=O)OC | 2 | 3 | 1 | -40 | 99* | -15 | 75* | 98*
Cc1oc(/N=C/c2ccc(O)cc2O)c(C#N)c1C | -2 | 0 | 2 | -46 | 65* | 17 | 57* | 65*
Cc1c(NC(=O)CSCc2ccco2)c(=O)n(-c2ccccc2)n1C | . | . | . | . | -4 | . | . | .
C=CCOc1cccc(C2C(C(=O)c3cccs3)=C(O)C(=O)N2Cc2cccnc2)c1 (stereo not given) | 0 | 0 | 3 | -18 | 2 | 25 | . | .
COc1ccccc1C1Nc2cccc3cccc(c23)N1 | -5 | 0 | 1 | 8 | 24 | 33 | . | .
COc1ccc(OC)c2nc3c(cc12)CCC3 | . | . | . | . | 53* | . | 10 | 5
COc1ccc(C2CC(=O)c3cnc(NC(=O)c4ccco4)nc3C2)cc1 (stereo not given) | . | . | . | . | 6 | . | . | .
c1ccc2[nH]c3cc4ncnc4cc3nc2c1 | -4 | 13 | 3 | -22 | + | 12 | + | +
CCCCN(C(=O)c1cccc(-n2cccc2)c1)c1c(N)n(Cc2ccccc2)c(=O)[nH]c1=O | . | . | . | . | 78* | . | -7 | 30
COc1ccc(-c2cn[nH]c2-c2ccc(O)cc2O)cc1OC | . | . | . | . | 3 | . | . | .
O=C(O)c1ccc(N2C(=O)/C(=C/C=C/c3ccccc3)SC2=S)cc1 | -3 | -2 | 36 | -56 | 40* | 1 | 6 | 14
COc1cc([N+](=O)[O-])cc(/C=C2/SC(=S)N(Cc3ccccc3)C2=O)c1O | . | . | . | . | 73* | . | 70* | 80*
CC(=O)Nc1ccc(N2CCCC2)cc1 | -1 | -3 | 0 | -49 | 12 | 6 | . | .
Brc1cccc(OCCn2ccnc2)c1 | 1 | -2 | -1 | 24 | 2 | 24 | . | .
CNc1nnc(Sc2ncccc2[N+](=O)[O-])s1 | -3 | . | -1 | 2 | 62* | -1 | 6 | -1
Cc1nc(C)c(N)c(=O)[nH]1 | 0 | 1 | 1 | -15 | -5 | 13 | . | .
CN1CC=C2C(C#N)=C(N)C(C#N)(C#N)[C@H](c3ccoc3)[C@H]2C1 | 2 | 2 | 0 | -69 | 175* | 1 | 111* | +
CCNc1cccc2c1C(=O)N(C)C2=O | 1 | 1 | 4 | 2 | + | 0 | 167* | +
CCC(C)c1ccccc1N1CC(C(=O)NCCc2ccc(OC)c(OC)c2)CC1=O (stereo not given) | . | . | . | . | 4 | . | . | .
Cc1ccc(N2C(=O)c3cccc4c([N+](=O)[O-])ccc(c34)C2=O)c2cccnc12 | -15 | . | -1 | 4 | 19 | 32 | . | .
CN(C)c1ncc(C2=C(Cl)C(=O)C(N3CCCC3)=C(Cl)C2=O)s1 | -14 | 85* | 32 | 61* | 91* | 112* | 63* | 85*
O=C(Nc1ccc(N2CCOCC2)cc1)c1cc2ccccc2o1 | 2 | 1 | 1 | -49 | 0 | 26 | . | .
SMILES | TNF necrop inh | Bim-Mcl-1 | zVAD death inh | Mcl1 Bid PPI | MCL1 BIM primary | Mcl1 Noxa PPI | BCLXL inh confirm | MCL1 BIM confirm
C/C(=N\Nc1cc(C(F)(F)F)ccc1Cl)c1ccncc1 | . | . | . | . | -5 | . | . | .
O=C(CN1CCN(S(=O)(=O)c2ccccc2F)CC1)Nc1ccnn1C1CCCC1 | . | . | . | . | -2 | . | . | .
CCSC1=N/C(=C\c2ccc(-c3ccccc3[N+](=O)[O-])o2)C(=O)S1 | -12 | -1 | 0 | -19 | 90* | 48 | 120* | 141*
CCc1n[nH]c(=S)n1/N=C/c1cc(OC)cc([N+](=O)[O-])c1O | -2 | 1 | 3 | -126 | 60* | 78* | 16 | 68*
COc1ccc(CC(=O)OCC(=O)c2ccc(S(=O)(=O)N3CCCCC3)cc2)cc1 | . | . | . | . | -3 | . | . | .
COc1ccc(NC(=S)NNc2ccc(C(=O)O)cc2)cc1 | . | . | . | . | -5 | . | . | .
CN1CCN(Cc2oc(CO)cc(=O)c2O)CC1 | 0 | -2 | 0 | -102 | 11 | -19 | . | .
O=C(OCC#CCSc1nnc(-c2ccccc2)o1)c1ccco1 | -2 | -3 | -1 | -22 | -2 | 10 | . | .
C[C@H]([C@H](O)c1ccccc1)N(C)C(=O)CN | . | . | . | . | 7 | . | . | .
CCOC(=O)Cn1c(=O)c(-c2cc(Br)ccc2N)nc2ccccc21 | 3 | . | -1 | -35 | 82* | 13 | 108* | 132*
Cn1c(=O)cc2c3c(c(N4CCCCC4)ccc31)C(=O)c1ccccc1-2 | -12 | . | 0 | -38 | 152* | 26 | 112* | 143*
CN(CC(=O)Nc1sccc1C#N)C1CCCCC1 | -1 | -4 | 0 | -6 | 112* | 61* | 21 | 23
CN(C(=O)CN1C(=O)c2cccc(N)c2C1=O)C1CCCCC1 | . | . | . | . | 73* | . | 56* | 77*
Cc1ccc(SCCNC(=O)/C=C/c2ccc([N+](=O)[O-])cc2)cc1 | 1 | 1 | 0 | -11 | 1 | 0 | . | .
Cc1ccnc(N2C(=O)c3cccc4c([N+](=O)[O-])ccc(c34)C2=O)c1 | -14 | 0 | 24 | 25 | 103* | . | 82* | 119*
Oc1ccc(/C=N/N2CCCCC2)c(O)c1O | . | . | . | . | 54* | . | 12 | 6
COCCNC(=O)CN1C(=O)COc2ccc(S(=O)(=O)N3CC(C)CC(C)C3)cc21 (stereo not given) | . | . | . | . | 1 | . | . | .
COc1cc(C(C)=O)ccc1OCC(O)CNCC1(N2CCCCC2)CCCCC1 (stereo not given) | -2 | -1 | -1 | 5 | 0 | 25 | . | .
NC(=O)/C(=C/c1ccco1)C(N)=S | -3 | . | 0 | -10 | 116* | 25 | 21 | 18
COc1ccccc1CNC(=O)CN1C(=O)c2cccc(N)c2C1=O | . | . | . | . | 107* | . | 43* | 54*
Brc1cccc(C2Nc3cccc4cccc(c34)N2)c1 | . | . | . | . | 44* | . | 24 | 26
Cc1ccc(N/N=C/c2cccnc2)cc1 | -1 | -1 | 0 | -57 | 2 | 25 | . | .
O=C1c2ccc(-c3ccc4c(c3)C(=O)N(CCCO)C4=O)cc2C(=O)N1CCCO | 0 | . | 2 | -22 | 4 | -3 | . | .
CCCCOc1[nH]c2nc(-c3ccco3)n(Cc3ccco3)c(=N)c2c1C#N | -7 | -2 | 0 | -12 | 163* | 6 | 90* | 123*
